In the library only some 7.3% were active in any assay of this set; here they are far more common.
Rab9 prom act: activates the Rab9 promoter | Potency, µM (doses to about 9.22 µM), inactives show at the top dose activation, negative = inhibition, usual class: activators | hit rate 2.8% among 320,000 | Huh7 Rab9 promoter-luciferase reporter, luminescence, 24 h | AID 485297; further: % of control where 0% means no effect; nearly all actives have a fitted effect of over 60% in size
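Huh7 cells stably carrying a Rab9 promoter-luciferase reporter, 1500 cells per well in OP-MEM I with 10% FBS, treated with compound 24 hours at 37C. Luciferase activity read by luminescence after 10 minutes with Amplite reagent.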
FLuc counter: counter-screen for miR-21 project: firefly luciferase inhibitors or activators; hit rate 6.9% among 360,000; purified FLuc, Km substrates, luminescence inhibition; P08659; Potency, µM (top dose mostly 57.5 µM), inactives show top-dose activity change, negative = inhibition, usual class: inhibitors;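 further: plate controls were vehicle for no effect and reference inhibitor for full effect; nearly all actives have a fitted effect of over 55% in size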
Target sequence (P08659 whole entry, looked up): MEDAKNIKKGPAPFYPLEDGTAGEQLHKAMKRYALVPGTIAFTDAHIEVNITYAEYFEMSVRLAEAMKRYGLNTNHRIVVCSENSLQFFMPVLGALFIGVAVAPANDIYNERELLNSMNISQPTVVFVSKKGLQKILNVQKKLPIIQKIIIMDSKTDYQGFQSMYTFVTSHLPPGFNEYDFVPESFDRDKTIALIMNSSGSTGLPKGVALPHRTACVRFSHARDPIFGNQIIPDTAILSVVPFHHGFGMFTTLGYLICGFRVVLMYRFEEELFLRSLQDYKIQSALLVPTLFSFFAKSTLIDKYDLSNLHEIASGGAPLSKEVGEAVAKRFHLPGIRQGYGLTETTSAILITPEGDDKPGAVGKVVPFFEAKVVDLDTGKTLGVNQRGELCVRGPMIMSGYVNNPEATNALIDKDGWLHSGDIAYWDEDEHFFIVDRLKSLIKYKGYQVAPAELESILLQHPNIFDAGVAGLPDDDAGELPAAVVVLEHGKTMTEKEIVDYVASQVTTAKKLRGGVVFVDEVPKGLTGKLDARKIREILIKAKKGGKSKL
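Biochemical qHTS of compounds, final roughly 60 µM downward over six points, against 10 nM purified firefly luciferase using Km concentrations of substrates (10 uM D-luciferin, 10 uM ATP) in Tris acetate pH 7.5 buffer; luminescence output.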
NPC1 promoter act: activators of NPC1 promoter; AID 485313; Potency, µM (doses to about 9.22 µM), without a hit: at the top dose activation, usual class: activators; Huh7 NPC1 promoter luciferase reporter, 24 h; hit rate 2.4% among 320,000; further: % of control where 0% means no effect; nearly all actives have a fitted effect of over 60% in size
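Huh7 cells stably carrying NPC1 promoter–luciferase, plated in Opti-MEM with 10% FBS for 2 h, were exposed to compound in DMSO for 24 h at 37 °C; luciferase reagent was added for 10 min and luminescence read.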
SMN2 splice up: SMN2 splice variant enhancement; AID 1458; Potency, µM (highest dose often 46.1 µM), without a hit: top-dose activity change, positive = activation, most hits filed as activators; HEK293 SMN2-luciferase splicing reporter, luminescence, 30-36 h; hit rate 2.8% among 210,000; further: % of control where 0% means no effect; nearly all actives have a fitted effect of over 55% in size
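HEK293 cells carry an SMN2 […]–luciferase reporter in which exon 7 inclusion puts luciferase in frame. Cells were plated 10-12 h before compound addition, then incubated 30-36 h at 37C. ONE-Glo luminescence was read; sodium butyrate at 4.5 mM final served as control.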
KinaseGlo FLuc: Kinase-Glo luciferase inhibition (counter-screen); Q27757; Kinase-Glo luciferase, ATP luminescence, 8 min; Potency, µM (titrated, usually from 38.3 µM), inactives show top-dose activity change, negative = inhibition, usual class: inhibitors; hit rate 0.28% among 200,000; AID 1379; further: on the % scale 0 is the no-effect control and ±100 the full control effect; nearly all actives have a fitted effect of over 60% in size
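Inhibition of Kinase-Glo luciferase light generation was assessed at 10 uM ATP in pH 7.2 imidazole buffer, with luminescence measured after eight minutes at ambient temperature.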
ELG1 genotox: genotoxicity induction in ELG1-luciferase HEK293T cells | HEK293T ELG1-luciferase reporter, luminescence, 16 h | Potency, µM (series often up to 46 µM), inactives show top-dose activity change, positive = activation, usual class: activators | hit rate 1.3% among 330,000; further: % of control where 0% means no effect; nearly all actives have a fitted effect of over 60% in size
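Genotoxicity was scored as increased ELG1-luciferase reporter signal, measured by ONE-Glo luminescence (30 min, room temperature). Compound or vehicle exposure of the HEK293T reporter cells lasted 16 hr at 37°C.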
Active calls of the source: *; ? = inconclusive; nt = not tested or not shown; [ ] = dose if it differs, or a comment. The call rests on the fitted dose curve; in most records, active means well fitted curve in the direction sought with a large enough effect; inconclusive means small, poorly fitted or top-dose-only effect, or another doubt; inactive means no such curve, though single readings can be large; an effect the other way counts as inactive or inconclusive. Potency means the concentration at half of the fitted maximal effect.

SMILES	Rab9 prom act	FLuc counter	NPC1 promoter act	SMN2 splice up	KinaseGlo FLuc	ELG1 genotox
Cc1cccc(CC(C)NC(=O)c2cc(COc3ccc(C)c(C)c3)on2)n1 (stereo not given)	?	21µM*	?	nt	nt	18%
CCOc1ccc(OCC)c(NS(=O)(=O)c2c(C(=O)N3CCCCCC3)c(C)n(C)c2C)c1	nt	-5%	nt	nt	nt	nt
COc1ccc(-c2nnc(SCC(=O)N3CCOCC3)o2)cc1OC	-2%	-2%	-2%	12%	1%	-1%
CCCCc1cc2c(cn1)=C(OC(=O)C1CCCC1)C(C)(OC(=O)CC)C(=O)C=2 (stereo not given)	nt	nt	nt	-2%[9.22 µM]	-4%[7.66 µM]	nt
Cc1ccc(NC2=CC(c3ccccc3F)N(c3ccc(C)cc3)C2=O)cc1 (stereo not given)	nt	1%	nt	18%	nt	nt
O=c1[nH]c(N/N=C/c2ccccc2)nc2ccccc12	2.2µM*	6µM*	3.2µM*	14µM*	2%	2.3µM*
Cc1ccc2oc(-c3ccc(NC(=O)CCC(=O)O)cc3)nc2c1	nt	2.4µM*	nt	11µM*	nt	nt
C/C(=N\NC(=O)c1ccc(Cl)cc1)c1ccccn1	-20%	7.6µM*	?	nt	nt	3.3µM*
CCCCS(=O)(=O)c1nc(-c2ccc(Br)cc2)cc(-c2ccccc2)c1C#N	nt	2%	nt	-109%	nt	nt
O=C(Nc1ccc2c(c1)OCO2)c1ccc(CO)cc1	2.8µM*	9.5µM*	3.2µM*	nt	nt	?
N#Cc1c(N2CCCC(O)C2)nc(N)c2c(N)nc3c(c12)CC(=O)N3C12CC3CC(CC(C3)C1)C2 (stereo not given)	-11%	5.4µM*	-3%	-85%	-1%	-8%
CC(C)(C)C1CCc2sc(C(=O)NNC(=O)CCl)cc2C1 (stereo not given)	-45%	4.8µM*	-42%	-18%	7%	?
Cn1c2ccccc2c2c(C(=O)N3CCN(c4cccc(Cl)c4)CC3)cn(C3CCCCC3)c(=O)c21	nt	-2%	nt	-3%	nt	nt
O=C(Nc1ccc(-c2n[nH]c(=S)o2)cc1)c1ccccc1Br	-1%	15µM*	4%	nt	nt	3%
Cc1cc(C(=O)N/N=C/c2cccc([N+](=O)[O-])c2)c(C)n1-c1ccccc1	?	0.95µM*	?	10µM*	-2%	?
Oc1ccccc1-c1cc(-c2ccc(F)cc2)n[nH]1	7%	3.4µM*	?	nt	nt	5.8µM*
CCOc1ccc(NC(=O)CSc2nc3ccsc3c(=O)n2C(C)CC)cc1 (stereo not given)	nt	3%	nt	nt	nt	nt
O=C(Nc1ccc2c(c1)OCO2)N1CCN(c2ccccc2Cl)CC1	?	19µM*	?	1%	-6%	?
CC(=O)Nc1ccccc1C(=O)C(=O)Nc1cccc(C(=O)NC2CC2)c1	2.8µM*	-11%	?	0%[1.84 µM]	5%	13%
Cc1ccc(N2CC(NC(=O)c3cccc(Cl)c3)CC2=O)cc1C (stereo not given)	nt	5%	nt	nt	nt	nt
Cc1cc(C)cc(NC(=O)C(=O)NCC(c2ccc3c(c2)OCO3)N2CCOCC2)c1 (stereo not given)	nt	-3%	nt	nt	nt	nt
NS(=O)(=O)c1ccc(CCNc2nc3c(-c4cccc(F)c4)nnn3c3ccc(Cl)cc23)cc1	nt	-4%	nt	20%	nt	nt
NNC(=O)c1ccc(Cn2cc(Cl)cn2)o1	-1%	-16%	-5%	nt	nt	0%
Cc1ccc(-c2nnc(SCC(=O)N3CCCC3)o2)cc1C	3.5µM*	15µM*	?	11µM*	-4%	?
O=C(Nc1ccc2c(c1)C(=O)N(CC1CCCO1)C2=O)c1cccc(Br)c1 (stereo not given)	11%	11µM*	0%	-17%	-2%	-4%
SMILES	Rab9 prom act	FLuc counter	NPC1 promoter act	SMN2 splice up	KinaseGlo FLuc	ELG1 genotox
CC(C)C(NC(=O)C(Cc1ccc(O)cc1)NC(=O)C(NC(=O)C(F)(F)F)C(C)C)C(=O)O (stereo not given)	nt	nt	nt	3%	1%	nt
CC(C)(C)c1ccc(OCc2ccc(C(=O)Nc3cccnc3)o2)cc1	0.35µM*	15µM*	0.45µM*	nt	nt	?
Cc1c(C(=O)N(C)C)sc2c1c(=O)n(-c1ccc(Cl)c(Cl)c1)c(=O)n2CC(=O)N1CCCCC1C (stereo not given)	nt	-2%	nt	nt	nt	nt
O=C(Nc1ccccc1)C1CCCCC1	-2%	-1%	-1%	nt	1%	0%
CCCCC(=O)N1CCN(c2nc3ccc(F)cc3s2)CC1	0.5µM*	6µM*	0.56µM*	nt	nt	-5%
COc1cccc(C2C(C(=O)Nc3ccccc3OC)=C(C)Nc3nc(-c4ccco4)nn32)c1 (stereo not given)	nt	-18%	nt	-3%	nt	nt
C(=N\Nc1nc2ccccc2[nH]1)/C1CCCCC1	15%	3.4µM*	1%	2%	-6%	?
O=C(NN=C1CCCC1)c1ccccc1O	6%	?	-1%	nt	nt	0%
Cc1[nH]c2ccccc2c1C(=O)COc1ccccc1F	22%	21µM*	16%	nt	-1%	13%
CC(=O)Nc1ccc(C2NC(=O)c3ccccc3O2)cc1 (stereo not given)	10%	-2%	7%	nt	nt	-1%
COC(=O)c1ccc(NC(=O)NC2CCCCC2)cc1	16%	?	?	13µM*	-2%	17%
Cc1ccc(Cl)cc1NC(=O)Cn1cc2c(n1)CCCCC2	nt	-1%	nt	15%	nt	nt
CN1CCN(C2=NC(=O)/C(=C/c3ccccc3OS(=O)(=O)c3ccccc3)S2)CC1	-2%	4%	-2%	nt	nt	-3%
COc1ccc(/C=C/c2ccncc2)c2ccccc12	nt	-6%	nt	3%	3%	nt
CSc1nsc(SC)c1C(=O)Nc1ccc(C(C)(C)C)cc1	13%	11µM*	16%	nt	nt	0%
Cc1c(CC(=O)NCC(=O)NCC(=O)O)c(=O)oc2c(C)c3oc4c(c3cc12)CCCC4	7%	?	1%	nt	nt	0%
COc1cccc(/C=N/NC(=O)N/N=C/c2cccc(OC)c2O)c1O	-3%	4.3µM*	-2%	nt	nt	-7%
COc1ccc(OC)c(C=Nc2ccccc2-c2nc3ccccc3[nH]2)c1	?	4.8µM*	?	13µM*	-1%	?
Cc1[nH]n(C(N)=S)c(=O)c1N=Nc1cccc([N+](=O)[O-])c1C	2.5µM*	8.5µM*	?	nt	nt	?
CC1CCc2c(sc3nnn(Cc4ccccc4)c(=O)c23)C1 (stereo not given)	nt	0%	nt	-9%	nt	nt
NC(N)=N/N=C/c1cc([N+](=O)[O-])ccc1O	-1%	-2%	0%	-5%	4%	2%
O=C(CCN1CCN(CCO)CC1)Nc1ccc(C2CCCC2)cc1	-3%	4%	-9%	-17%	-1%	2%
COc1cccc(NC(=O)C(=O)N/N=C(\C)CC(=O)Nc2ccc(NC(C)=O)cc2)c1	12%	11µM*	-2%	nt	nt	?
COc1ccc([C@]23Cc4cc(OC)c(OC)cc4C(O2)c2c(cc(C)n(Cc4ccccc4)c2=O)O3)cc1	0%[1.84 µM]	?	-7%[1.84 µM]	nt	nt	nt
Cc1ccc(-n2c(C)cc(C3=NNC(=NC4CC4)SC3)c2C)cc1C	0.56µM*	1.3µM*	1.6µM*	?	-6%	?
Nc1nc2ccccc2n1C(=O)CCc1ccccc1	?	?	?	10µM*	-2%	2.3µM*
COc1ccc2nc3c(nc2c1)C(=O)c1ccccc1-3	nt	nt	nt	nt	-8%	nt

Screening data deposited in PubChem BioAssay by National Center for Advancing Translational Sciences (NCATS).
